D2 PAM-1: HTS Assay for Positive Allosteric Modulators of the Human D2 Dopamine Receptor: Primary Screen for Potentiators. AID 485347, 2010. HEK293 T-REx D2, calcium flux, EC20 dopamine potentiation. D(2) dopamine receptor (Homo sapiens), P14416. potentiation, % at 10 µM. actives 0.34% (n = 340,000);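 active = potentiation over 3 SD above the plate norm, cut at about 30% in these data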
Target sequence (P14416 whole entry, looked up): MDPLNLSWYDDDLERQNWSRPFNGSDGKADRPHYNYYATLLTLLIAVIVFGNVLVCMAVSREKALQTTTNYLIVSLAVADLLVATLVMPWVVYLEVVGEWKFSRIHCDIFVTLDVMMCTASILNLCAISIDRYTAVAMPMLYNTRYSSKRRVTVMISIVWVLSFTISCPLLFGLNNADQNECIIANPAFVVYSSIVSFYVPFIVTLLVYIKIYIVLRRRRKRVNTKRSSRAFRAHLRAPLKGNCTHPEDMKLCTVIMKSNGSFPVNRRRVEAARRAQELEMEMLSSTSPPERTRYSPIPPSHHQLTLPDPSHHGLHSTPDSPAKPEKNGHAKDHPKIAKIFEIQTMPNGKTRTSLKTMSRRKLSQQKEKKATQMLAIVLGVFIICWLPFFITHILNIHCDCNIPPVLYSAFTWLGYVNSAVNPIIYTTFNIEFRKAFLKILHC
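Cells plated with tetracycline inducer and held overnight at 30 C; calcium dye loaded 30–90 min at room temperature; baseline taken, compound added and read 180 s; EC20 dopamine then added and read 180 s.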
D2 antag: HTS Assay for Allosteric Antagonists of the Human D2 Dopamine Receptor: Primary Screen for Antagonists | actives 2% (n = 340,000) | D(2) dopamine receptor (Homo sapiens), P14416 | HEK293 TREx D2 cells, calcium flux, dopamine EC80 | AID 485344, 2010 | inhibition, % at 10 µM; in the data active = inhibition above about 30%; inactive = below that, where a call was filed
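In this primary screen, negative modulation is detected by tracking calcium flux after an EC80 dopamine challenge in inducible HEK293 T-REx D2 cells preexposed to test compound for 180 s.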
D2 PAM-2: Beta-Arrestin HTS for Positive Allosteric Modulators of the Human D2 Dopamine Receptor: Potentiators; D(2) dopamine receptor (Homo sapiens), P14416; actives 0.23% (n = 360,000); DiscoveRx D2 beta-arrestin cells, luminescence, 90 min; 100% = 57 uM dopamine signal; potentiation, % (test concentration not listed); AID 624464, 2012; in the data active = potentiation above about 50%
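D2 cells co-treated with compound plus 50 nM dopamine (EC20) for 90 min at 37 deg C to detect potentiation. Beta-arrestin recruitment was read as enzyme-fragment luminescence after 1 h at ambient temperature. Full response was set by 57 uM dopamine.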
D2 ag-1: Beta-Arrestin HTS for Positive Allosteric Modulators of the Human D2 Dopamine Receptor: Agonists; D(2) dopamine receptor (Homo sapiens), P14416; DiscoveRx PathHunter D2 beta-arrestin, luminescence, 90 min; 100% = 57 uM dopamine signal; activation, % (concentration not given with the values); actives 0.084% (n = 360,000); AID 624465, 2012; in the data active = activation above about 40%
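DiscoveRx PathHunter D2 beta-arrestin cells (2,100/well) attached overnight, then compound-stimulated 90 min at 37 C in HBSS/10 mM HEPES/0.1% Tween-20 buffer; beta-galactosidase complementation read by luminescence after 1 h at ambient temperature. Dopamine 57 uM final (EC100) as control.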
D2 ag-2: HTS Assay for Allosteric Agonists of the Human D2 Dopamine Receptor: Primary Screen for Agonists | D(2) dopamine receptor (Homo sapiens), P14416 | HEK293 T-REx D2 cells, calcium flux agonist mode | activation, % at 2 µM | actives 0.53% (n = 340,000) | AID 485358, 2010;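 active = activation over 3 SD above normal in the single-dose calcium agonist read, cut at about 30% in these data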
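Calcium-flux readout, 1 cycle/sec over 180 s following compound pin transfer, in inducible HEK293 Trex D2 cells (force-coupled); dopamine controls included. Positive calcium responses during this window marked compounds as potential agonists.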
Large screens that a line does not name were inactive. Sampled rows, rich in hits. Any-hit rate of the full collection: about 2.4%.

CCOc1ccc(N2CC(C(=O)Nc3ccccc3F)CC2=O)cc1 (stereo unspecified)	D2 antag 34
O=C(NCc1cccnc1)c1ccc(-c2cccc(Cl)c2Cl)o1	D2 antag 59.1
CCN(c1ccccc1)S(=O)(=O)c1ccc(Cl)c(C(=O)NCC2CCCO2)c1 (stereo unspecified)	D2 PAM-1 30.8
NS(=O)(=O)c1ccc(-c2ccc(/C=N/NC(=O)c3ccc([N+](=O)[O-])cc3)o2)cc1	none
Cc1cc(C)n(CC2CC(=O)N(c3cc(Cl)cc(Cl)c3)C2=O)n1 (stereo unspecified)	D2 antag 31
COc1cccc(/C=N/NC(=S)Nc2cccc(S(=O)(=O)N(C)C)c2)c1	none
COC(=O)C(Cc1ccccc1)NS(=O)(=O)c1ccccc1Br (stereo unspecified)	none
COc1ccccc1Cn1c(-c2ccccc2OC)nc2ccccc21	none
COC(=O)c1ccc(NC(=O)CSc2nc3cc4ccccc4cc3[nH]2)cc1	none (no result: D2 antag, D2 PAM-2, D2 ag-1)
O=C(CCc1ccc(O)c(O)c1)N/N=C/c1cc2c(cc1[N+](=O)[O-])OCO2	D2 ag-1 inconclusive
O=C(c1ccc2nc(N3CCCCC3)sc2c1)N1CCN(Cc2ccc3c(c2)OCO3)CC1	D2 ag-2 49
O=C1CCc2cc(NS(=O)(=O)c3ccc(Br)cc3)cc3c2N1CC3	none (no result: D2 antag, D2 ag-2)
CCOC(=O)c1sc(N/N=C/c2cc(Br)c(O)c(OC)c2)nc1C	D2 PAM-2 51, D2 ag-1 41
CCN1CCc2nc(SCC(=O)Nc3ccc(OC)cc3)c(C#N)cc2C1	D2 antag 35.7
CC(C)(CO)Nc1nc(N2CCCC2)nc(N2CCCC2)n1	D2 antag 47
CC(C)N(Cc1nc(-c2ccccc2)no1)C(=O)c1ccc([N+](=O)[O-])cc1	none
Cc1[nH]c(=O)c(C#N)c(C)c1Br	D2 PAM-1 40.7 (no result: D2 antag, D2 ag-2)
CCN1C(=O)c2cccc3c(N)ccc(c23)C1=O	D2 antag 61, D2 ag-2 151
CS(=O)(=O)NCCNC(=O)c1cc(OCC(F)(F)F)ccc1OCC(F)(F)F	D2 antag 30.8
c1ccc(-c2cc3nc(NCC4CC4)nc(NCC4CCCCC4)c3s2)cc1	D2 ag-1 40.9 (no result: D2 PAM-1, D2 antag, D2 ag-2)
CC1CCCC(C)N1C(=S)NCc1ccco1 (stereo unspecified)	D2 antag 30.5
Cc1noc(/C=C/N(C)C)c1S(=O)(=O)N1CCCC(C(=O)Nc2ccc(F)cc2F)C1 (stereo unspecified)	D2 antag 54
Cc1onc(-c2ccccc2Cl)c1C(=O)Nc1sc2c(c1C#N)CCC2	none
CCN(C(=O)Cn1nc(Cc2ccncc2)c2ccccc2c1=O)c1ccc(OC)cc1	none (no result: D2 antag, D2 PAM-2, D2 ag-1, D2 ag-2)
Cc1ccc(-c2nnc(Nc3ccc(C(=O)N(C)C)cc3)c3ccccc23)cc1S(=O)(=O)N(C)C	none (no result: D2 antag, D2 PAM-2, D2 ag-1)
Nc1ccccc1C(=O)NCc1ccc(F)cc1	none
COC(=O)c1c(NC(=O)C(C)C)sc(C(=O)N2CCOCC2)c1C	none
CN1/C(=C\C=C(C#N)C#N)C(C)(C)c2ccccc21	none
COc1ccccc1C(=O)NCCCCNC(=O)c1ccccc1OC	none (no result: D2 PAM-1, D2 antag, D2 ag-2)
Nc1nc(N2CCN(C(c3ccccc3)c3ccccc3)CC2)n[nH]1	none
O=C(c1cncc(Br)c1)N1CCN(S(=O)(=O)c2ccccc2)CC1	none
COc1ccc(NS(=O)(=O)c2ccc(N/N=C(\C)c3ccncc3)c([N+](=O)[O-])c2)cc1	D2 antag 79.3
CCOC(=O)c1c(C(=O)OCC)c(C)n(CCc2ccc(OC)c(OC)c2)c1C	D2 antag 33
COc1ccc(NC(=O)c2cc(S(=O)(=O)N3CCCC3)oc2C)cc1	D2 PAM-1 31
CC(NC(=O)c1ccco1)C(=O)NC(C)c1cc(F)c(Cl)cc1Cl (stereo unspecified)	D2 PAM-1 30.4
O=C1CCC(C(=O)N2CCN(c3ccc(F)cc3)CC2)CN1CC1CCCCC1 (stereo unspecified)	none

Compound activity (PubChem)
